Assay results reported in PubChem BioAssay (NCI).
Compounds without any hit were thinned out: in the full panel of roughly 83,000, 20% have a hit.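 96-well plates, one dose, 48 hours. Percent growth reported; active if below 10.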 The source made the active and inactive calls.

How the values were obtained:
Assay in all cases: NCI-60 one-dose screen, 48 h (100 = growth as untreated, 0 = no growth, -100 = all killed)
Conditions in all cases: 10 µM unless noted
[1] = tested on: NCI-H23 lung
[2] = tested on: NCI-H226 lung
[3] = tested on: NCI-H322M lung
[4] = tested on: HOP-62 NSCLC
[5] = tested on: NCI-H460 lung
[6] = tested on: 786-0 renal
[7] = tested on: COLO 205 colon
[8] = tested on: DU-145 prostate
[9] = tested on: K-562 leukemia
[10] = tested on: MALME-3M melanoma
[11] = tested on: MDA-MB-231 breast
[12] = tested on: RXF 393 renal
[13] = tested on: SF-268 CNS
[14] = tested on: SF-295 CNS
[15] = tested on: SF-539 CNS
[16] = tested on: UACC-257 melanoma
[17] = tested on: M14 melanoma
[18] = tested on: A549/ATCC NSCLC
[19] = tested on: HOP-92 NSCLC

Measured: growth

Oc1ccc(/C=N/Nc2nc3ccccc3s2)c(O)c1
inactive: [1] 56.8% | [2] 45% | [3] 11.9% | [4] 26.7% | [5] 10.9% | [6] 38.3% | [7] 89.3% | [8] 32.4% | [9] 30% | [10] 52.4% | [11] 41.9% | [12] 53.9% | [13] 21.6% | [14] 36.4% | [15] 34.5% | [16] 37.4% | [17] 27.1%

C[C@H](C(=O)N[C@@H](Cc1ccc(-c2ccccc2)cc1)C(=O)NC1CC(C)(C)N(C)C(C)(C)C1)c1ccc(-c2ccccc2)c(F)c1
active: [1] -71% | [2] -49.1% | [3] -62.3% | [4] -73.5% | [5] -75.8% | [18] -79.1% | [6] -91.3% | [7] -69.6% | [8] -83.1% | [9] -56.9% | [10] -71.5% | [11] -68.5% | [12] -73.2% | [13] -70.9% | [14] -66% | [15] -79.5% | [16] -66.2% | [17] -82.6%

O=C1C2C(C(=O)N1CC[Se][Se]CCN1C(=O)C3C(C1=O)[C@H]1C=C[C@@H]3C1)[C@H]1C=C[C@@H]2C1 (stereo partly specified)
active: [1] -9.33% | [2] -46.9% | [3] 2.77% | [4] -80.1% | [19] -74.4% | [18] -28.4% | [6] -84% | [7] -86.6% | [8] -46.7% | [9] 7.86% | [10] -35.6% | [11] -33.8% | [12] -89% | [13] -45.8% | [14] -78.2% | [15] -86.7% | [16] -63.8% | [17] -20%

COc1c(Br)cc(C(c2cc(Br)c(OC)c(Br)c2)c2ccccc2C(=O)O)cc1Br
inactive: [1] 97.3% | [2] 99.8% | [3] 102% | [4] 94.1% | [19] 55.7% | [18] 98.7% | [6] 100% | [7] 110% | [8] 111% | [9] 89.6% | [10] 91.3% | [11] 102% | [12] 107% | [13] 98.8% | [14] 96% | [15] 92.2% | [17] 95.4%

CC(=O)c1ccccc1NC(=O)C(C)(c1ccccc1)c1ccccc1
inactive: [1] 82.7% | [2] 91% | [3] 89.3% | [4] 40.4% | [5] 106% | [6] 92.5% | [7] 114% | [9] 72.5% | [10] 83% | [11] 88.8% | [13] 92.6% | [14] 86.1% | [15] 105% | [16] 85.9% | [17] 99.9%

COC(=O)Nc1ccc2ccc3c(NC(=O)OC)ccc4ccc1c2c43 (tested in a mixture with another compound)
inactive: [1] 65% | [2] 83.3% | [3] 65% | [5] 26.5% | [18] 41.2% | [6] 60% | [7] 30.8% | [8] 86.9% | [9] 25% | [10] 68.8% | [11] 54.1% | [12] 77.6% | [13] 67.7% | [14] 48.2% | [15] 50.7% | [16] 71.7% | [17] 25.4%

Cc1cc2c(cc1C)[n+](Cc1ccc3ccccc3c1)cn2Cc1ccc2ccccc2c1
active: [1] -71.8% | [2] -25.5% | [3] -8.28% | [5] -76.8% | [19] -80.8% | [18] -71.3% | [6] -88.9% | [7] -67.8% | [8] -89.5% | [9] -57.3% | [10] -78.7% | [11] -75.7% | [12] -87% | [13] -81.2% | [14] -80.9% | [15] -93.2% | [16] -55.6% | [17] -78.8%

Nc1nc(Nc2ccccc2SSc2ccccc2Nc2nc(N)nc(-c3ccc(I)cc3)n2)nc(-c2ccc(I)cc2)n1
active: [18] -19.9%
inactive: [1] 47.3% | [2] 69.8% | [3] 81.1% | [5] 54.8% | [19] 107% | [6] 86.9% | [7] 112% | [8] 66% | [9] 68.7% | [10] 103% | [11] 55% | [12] 88.2% | [13] 43% | [14] 47.6% | [15] 89.2% | [16] 110% | [17] 77.2%

CCCCCN(CCCCC)CCCNc1c2c(nc3ccc(Cl)cc13)CCCC2
inactive: [1] 30.7% | [2] 50.8% | [3] 73.8% | [5] 34% | [18] 31.8% | [8] 66.6% | [9] 14.2% | [10] 35.5% | [11] 18.5% | [12] 57.1% | [13] 76.1% | [14] 37.8% | [15] 47% | [16] 13.2%
active: [19] -6.23% | [7] -11%

FC(F)(F)c1cc(-c2nnc3n2N=C(N2CCCC2)CS3)cc(C(F)(F)F)c1
inactive: [1] 62.7% | [2] 58.4% | [3] 99% | [4] 37.7% | [19] 37.4% | [18] 60.4% | [7] 98.1% | [8] 86.8% | [9] 70.7% | [10] 83.4% | [11] 59.6% | [13] 74.9% | [14] 45.9% | [15] 30% | [16] 93.2% | [17] 100%

CC1=C([Se]CC(OC(=O)[C@@H](CSSC(C)(C)C)NC(=O)C(C)(C)C)C(=O)NCCCCCC(=O)OCc2ccccc2)C(=O)c2ccccc2C1=O (stereo partly specified)
inactive: [7] 40.4% | [8] 13.3%
active: [1] -30.2% | [2] 3.19% | [3] -22.6% | [5] 1.81% | [19] -35.9% | [18] 1.31% | [6] -55.6% | [9] 7.91% | [10] -39.1% | [11] -15.3% | [12] -33.5% | [13] 7.11% | [14] -27.8% | [15] -69.4% | [16] -20.8% | [17] -32.5%

Cc1ccc(C(NC(=O)c2ccccc2)c2ccc3cccnc3c2O)cc1 (stereo unspecified)
inactive: [1] 23.5% | [3] 25.3% | [4] 17.3% | [19] 24.8% | [7] 29.3% | [8] 20.7% | [9] 10.1% | [10] 19.9% | [11] 16.5% | [12] 41.8% | [14] 10.3%
active: [2] -6.24% | [6] -14.5% | [13] 8.85% | [15] 7.53% | [17] -22.9%

CCCCCCCCCCNCCSS(=O)(=O)O
active: [9] 6.77% | [13] -35.9%
inactive: [1] 86.2% | [2] 102% | [3] 76.7% | [4] 100% | [19] 93.3% | [18] 69.7% | [6] 87.6% | [7] 116% | [8] 73.3% | [10] 106% | [11] 76.3% | [12] 104% | [15] 99.3% | [16] 101% | [17] 34.3%

CC1C(=O)NC2=Nc3ccccc3C(=O)NN21 (stereo unspecified)
inactive: [1] 97.2% | [2] 92.9% | [3] 97.2% | [5] 104% | [19] 94.9% | [6] 97.9% | [7] 104% | [8] 119% | [9] 101% | [10] 104% | [11] 90.4% | [12] 116% | [13] 113% | [14] 105% | [15] 103% | [16] 114% | [17] 102%

O=C(Nc1nn2c(-c3cc(C(F)(F)F)cc(C(F)(F)F)c3)nnc2s1)C1CCCC1
inactive: [8] 33.1% | [10] 10.4% | [13] 28.4% | [15] 12.8%
active: [1] -2.97% | [2] 9.1% | [3] 4.33% | [5] 3.63% | [19] -24.2% | [18] 7.1% | [7] -82.5% | [9] 6.69% | [11] -32% | [14] 1.49% | [16] 4.69% | [17] 7.59%

Cc1nn(-c2ccccc2)c2nc(N)c(C3=NCCO3)nc12
inactive: [1] 96.9% | [2] 93.6% | [3] 89.5% | [5] 97.7% | [18] 86.5% | [6] 99.7% | [7] 94.1% | [8] 114% | [9] 102% | [10] 88.6% | [11] 87% | [12] 108% | [13] 111% | [14] 90.8% | [15] 99.6% | [17] 105%

CC(=O)Nc1ccc(C(=O)COc2ccc(/C=C3\CCc4ccccc4C3=O)cc2)cc1
inactive: [1] 108% | [2] 94.8% | [3] 108% | [4] 113% | [19] 114% | [6] 97% | [7] 143% | [9] 80.4% | [11] 103% | [13] 93.6% | [14] 104% | [15] 115% | [16] 98.9% | [17] 115%

Cc1cccc2nnc(-c3ccccc3)n12
inactive: [1] 104% | [2] 106% | [3] 104% | [4] 125% | [19] 105% | [18] 94.4% | [6] 94.8% | [7] 118% | [8] 124% | [9] 100% | [11] 94.5% | [12] 117% | [13] 111% | [14] 109% | [15] 108% | [16] 105% | [17] 102%
